Test [1] concerns Wnt5a (protein binding on small-molecule microarray). Nature of the test: Wnt5a binders on small-molecule microarray, primary screen, biophysical, 635/667 nm fluorescence (AID 1142).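 Note: fluorescence read at 667 nm with signal to noise per printed feature.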 The following applies: 635 nm fluorescence, higher = more signal.
Test [2] is described as follows: cell viability in Huh7 cells, primary screen, cytotoxicity control for HCV replication inhibitor project, CellTiter-Glo luminescence, basal, 48 h (AID 1143).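 Note: Huh7 hepatoma cells carrying a hepatitis C replication reporter with no stimulus; test concentration not given here.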 The following applies: Huh7 HCV replicon, higher = more signal, called active from +8 up or from −8 down. Background: ATP-based viability assays read luminescence as a measure of living cells.
Test [3] in a line: P. aeruginosa biofilm formation inhibitors, primary screen, PAO1 strain, BacTiter-Glo luminescence, LB-PBS (AID 1144). The following applies: 12 h, higher = more signal.
A short description of test [4]: CREB reporter modulators without forskolin, primary screen, cell-based, PC12, CRE-LacZ reporter, unstimulated (AID 1145). The following applies: no forskolin, luminescence, 4.5 h, higher = more signal, called active from +8 up or from −8 down.
Test [5] in a line: CREB reporter modulators under forskolin, primary screen, cell-based, PC12, CRE-LacZ reporter, forskolin-stimulated (AID 1146).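 Note: PC12 cells with 6xCRE LacZ reporter stimulated by forskolin 10 µM; beta-galactosidase reporter signal reflecting CREB driven transcription.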 To be noted: luminescence, 4.5 h, higher = more signal, called active from +8 up or from −8 down.
The target in test [6] is Streptavidin (Streptomyces avidinii) (UniProt P22629). As to the kind of experiment: streptavidin binders on small-molecule microarray, primary screen, artefact control for SMM compound annotation, biophysical, 635/667 nm fluorescence (AID 1147).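 Note: signal reflects streptavidin binding to arrayed compounds as a control protein.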 The following applies: streptavidin binding, higher = more signal.
Chain of Streptavidin (Streptomyces avidinii) (P22629 whole entry, looked up): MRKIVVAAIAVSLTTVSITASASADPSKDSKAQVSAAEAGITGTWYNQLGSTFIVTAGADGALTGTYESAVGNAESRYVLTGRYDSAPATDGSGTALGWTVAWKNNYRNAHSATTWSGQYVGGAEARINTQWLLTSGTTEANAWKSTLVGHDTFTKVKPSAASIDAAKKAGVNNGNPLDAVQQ
A short description of test [7]: small-molecule binders of probe aInhba, primary screen, biochemical, small-molecule microarray, 635/667 nm fluorescence (AID 1148).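 Note: score merges 667nm spot fluorescence with signal-to-noise for antibody binding to printed compounds.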 The following applies: higher = more signal.
In test [8] the target is Torsin-1A (Homo sapiens) (UniProt O14656). As to the kind of experiment: torsin A binders from cell lysate, primary screen, small-molecule microarray, wild-type, 635/667 nm (AID 1149). To be noted: COS7 hTOR1A-WT lysate, 635 nm fluorescence, higher = more signal.
Chain of Torsin-1A (Homo sapiens) (O14656 whole entry, looked up): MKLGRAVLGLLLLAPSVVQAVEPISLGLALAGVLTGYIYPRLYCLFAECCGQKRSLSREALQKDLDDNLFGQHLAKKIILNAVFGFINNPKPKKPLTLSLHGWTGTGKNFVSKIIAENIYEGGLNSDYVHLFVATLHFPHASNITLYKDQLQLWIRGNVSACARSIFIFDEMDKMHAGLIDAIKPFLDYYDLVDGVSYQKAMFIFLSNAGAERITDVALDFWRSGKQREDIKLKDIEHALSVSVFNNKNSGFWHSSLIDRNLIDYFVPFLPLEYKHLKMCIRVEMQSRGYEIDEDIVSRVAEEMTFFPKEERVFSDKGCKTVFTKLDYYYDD
The target is the same in test [9]. As to the kind of experiment: small-molecule binders of mutant TOR1A in lysate, primary screen, cell lysate, small-molecule microarray, COS7 lysate, 635/667 nm fluorescence (AID 1150).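 Note: score pools 667 nm emission and signal to noise measuring lysate protein binding.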 To be noted: COS7 hTOR1A mutant lysate, 635 nm fluorescence, higher = more signal.
Test [10] has as its system Sonic hedgehog protein (Shh). Nature of the test: small-molecule binders of Shh protein, primary screen, biochemical, small-molecule microarray, 635/667 nm fluorescence (AID 1151).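 Note: Shh protein binding to compounds spotted on small-molecule microarray slides; score combines spot fluorescence intensity with signal-to-noise across triplicate slides.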 To be noted: small-molecule microarray binding, 635 nm fluorescence; higher = more signal.

From PubChem BioAssay come the findings set out here.

Calls of active or inactive are those of the source. Unless noted, the rule behind the calls is not given here.

On to `COCCOC(=O)N1C(=O)[C@@]2(c3cc(C#CCCO)ccc31)[C@H](c1ccc(O)cc1)N1[C@H](c3ccccc3)[C@H](c3ccccc3)OC(=O)[C@H]1[C@@H]2C(N)=O`, for which the composite z-score was 0.453 in [1]; -0.656 in [6]; 0.0388 in [7]; 0.553 with Torsin-1A (Homo sapiens) [8]; 0.883 with Torsin-1A (Homo sapiens) [9]; 0.493 in test [10]. The z-score in test [2] was -0.209 (inactive); in [3], 0.393 (inactive); in [4], 0.48 (inactive); in test [5], 0.73 (inactive).

As for `O=C1O[C@@H](c2ccccc2)[C@@H](c2ccccc2)N2[C@@H](c3ccc(OCCO)cc3)[C@]3(C(=O)Nc4ccc(C#CC5=CCCCC5)cc43)[C@@H](C(=O)O)[C@H]12`, the composite z-score worked out at 0.411 in test [1]; 1.22 in test [6]; 0.0895 in [7]; 0.0714 with Torsin-1A (Homo sapiens) [8]; 0.97 with Torsin-1A (Homo sapiens) [9]; 0.658 in test [10]. The z-score in test [2] was -2.22 (inactive); in [3] it was -0.761 (inactive); in test [4], -0.348 (inactive); in test [5] it was 7.68 (inactive).

For `O=C1OCCC=C[C@H]2OC34C=CCN(Cc5ccccc5)C(=O)[C@H]3N(CCCCCO)C(=O)[C@@H]4C12` (stereo not given in full), the composite z-score in test [1] is -0.733; in [6] it was -0.636; in [7] it was -0.128; with Torsin-1A (Homo sapiens) [8] it was 2.82; in the test with Torsin-1A (Homo sapiens) [9], 2.07; in test [10], -0.211. Also, the z-score in test [2] is 0.409 (inactive); in test [3], -1.86 (inactive); in test [4], -0.216 (inactive); in [5], -0.732 (inactive).

For `CC(C)CNC(=O)[C@@H]1c2ccccc2C(=O)N(Cc2cc(C(F)(F)F)cc(C(F)(F)F)c2)[C@H]1c1ccc(CO)cc1`, the composite z-score is -0.0674 in [1]; -0.674 in [6]; 0.212 in [7]; -0.395 in the test with Torsin-1A (Homo sapiens) [8]; -0.537 in the test with Torsin-1A (Homo sapiens) [9]; -0.22 in test [10]. For the same compound, the z-score in test [2] was -1.51 (inactive); in test [3], 0.788 (inactive); in [4] it was -0.0512 (inactive); in test [5] it was -1.2 (inactive).

In the case of `COC(=O)[C@@]1(Cc2ccccc2)N=C(c2ccc(OCCCO)cc2)O[C@H]1c1ccccc1N=[N+]=[N-]`, the composite z-score is 0.805 in test [1]; -1.09 in test [6]; 0.25 in test [7]; 3.85 in the test with Torsin-1A (Homo sapiens) [8]; 3.84 with Torsin-1A (Homo sapiens) [9]; 2.07 in test [10]. Moreover, the z-score in test [2] was -4.03 (inactive); in test [3] it was -0.0344 (inactive); in [4], 2.95 (inactive); in test [5], -1.52 (inactive).

For `C=CCC(OC(C)=O)[C@@H]1[C@@H](N(Cc2ccc(-c3ccccc3)cc2)C(=O)Cc2ccc(OC)cc2)c2cc(OCCCO)ccc2N1C(=O)c1ccc2ccccc2n1` (stereo not given in full), the composite z-score is -0.167 in test [1]; 0.437 in test [6]; -0.0471 in test [7]; -0.0598 in the test with Torsin-1A (Homo sapiens) [8]; 0.0615 with Torsin-1A (Homo sapiens) [9]; -0.111 in test [10]. Further, the z-score in test [2] is -1.53 (inactive); in test [3], 0.321 (inactive); in test [4], 0.409 (inactive); in [5], 0.677 (inactive).

As to `CCC[C@@H]1C=C(C(=O)O)[C@H](c2ccc(C)cc2)N1S(=O)(=O)c1ccc(C)cc1`, the composite z-score in test [1] was 0.0266; in test [6], 0.981; in [7], -0.0087; in the test with Torsin-1A (Homo sapiens) [8], 0.837; with Torsin-1A (Homo sapiens) [9], 1.38; in [10], -0.65. Further, the z-score in [2] is 0.224 (inactive); in test [3], -0.0655 (inactive); in [4] it was -0.527 (inactive); in test [5], 0.348 (inactive).

Consider `COCCOC(=O)N1C(=O)[C@@]2(c3cc(C#CCCO)ccc31)[C@H](c1ccccc1OCCO)N1[C@H](c3ccccc3)[C@H](c3ccccc3)OC(=O)[C@H]1[C@@H]2C(=O)N1CCN(c2ncccn2)CC1`, for which the composite z-score in test [1] is 0.544; in [6] it was 1.41; in [7], 0.262; with Torsin-1A (Homo sapiens) [8], 0.0623; with Torsin-1A (Homo sapiens) [9] it was 0.835; in [10], 1.37. Further, the z-score in test [2] is -1.01 (inactive); in [3], 0.566 (inactive); in test [4] it was -0.329 (inactive); in test [5], 1.99 (inactive).

Consider `CCN(CC)c1ccc(N2CC=CC34O[C@@H]5/C=C\CCCOC(=O)C5[C@H]3C(=O)N(C(CO)C(C)C)[C@@H]4C2=O)cc1` (stereo not given in full), for which the composite z-score in test [1] is -0.297; in test [6], -0.819; in test [7], -0.128; in the test with Torsin-1A (Homo sapiens) [8], 0.006; with Torsin-1A (Homo sapiens) [9], -1.2; in test [10] it was 0.0008. The z-score in test [2] is -0.245 (inactive); in test [3] it was 2.75 (inactive); in [4], -0.0939 (inactive); in test [5] it was 0.119 (inactive).

Turning to `N#Cc1ccc(NN2C(C(O)c3ccc([N+](=O)[O-])cc3)C=CC3C(=O)N(c4ccccc4)C(=O)C32)cc1` (stereo not given), the composite z-score in [1] is 0.72; in test [6], 0.323; in [7], 0.137; with Torsin-1A (Homo sapiens) [8] it was -0.169; with Torsin-1A (Homo sapiens) [9] it was 0.303; in [10], -0.261. The z-score in [2] is 0.845 (inactive); in test [3] it was -0.245 (inactive); in test [4], -0.525 (inactive); in test [5], 0.516 (inactive).

Consider `COC(=O)[C@@]1(Cc2ccc(F)cc2)[C@H]2c3cc(C(=O)N(C)C)n(CCc4ccccn4)c3C[C@H]2CN1C(=O)c1ccccc1`, for which the composite z-score is 1.9 in test [1]; -0.0936 in [6]; 1.14 in test [7]; 1.23 with Torsin-1A (Homo sapiens) [8]; 0.948 in the test with Torsin-1A (Homo sapiens) [9]; -0.154 in test [10]. In addition, the z-score in test [2] was -1.86 (inactive); in test [3], -0.604 (inactive); in [4] it was 0.39 (inactive); in [5], -0.038 (inactive).

For `O=C1O[C@@H](c2ccccc2)[C@@H](c2ccccc2)N2[C@@H](c3ccccc3OCCO)[C@]3(C(=O)Nc4ccc(C#CC5(O)CCCCCC5)cc43)[C@@H](C(=O)Nc3nc4ccccc4s3)[C@H]12`, the composite z-score was 0.555 in test [1]; 1.22 in [6]; -0.0195 in test [7]; 0.711 with Torsin-1A (Homo sapiens) [8]; 0.659 with Torsin-1A (Homo sapiens) [9]; 0.902 in test [10]. In addition, the z-score in test [2] was -5 (inactive); in [3], 0.207 (inactive); in [4], 0.224 (inactive); in test [5], 0.474 (inactive).

Turning to `CCCCC(CC)C(O)C1C=CC2C(=O)N(c3ccccc3)C(=O)C2N1Nc1ccccc1` (stereo not given), the composite z-score in test [1] was 0.0653; in [6], 0.948; in test [7], 0.103; with Torsin-1A (Homo sapiens) [8], -0.311; in the test with Torsin-1A (Homo sapiens) [9], 0.178; in [10] it was -0.751. Further, the z-score in test [2] is -2.93 (inactive); in test [3] it was -0.569 (inactive); in test [4], 0.253 (inactive); in test [5] it was 0.011 (inactive).

For the compound `COC(=O)[C@@]1(Cc2ccc(OC)cc2)[C@H]2c3cc(C(=O)N4CCCC4)n(CCc4c[nH]c5cc(F)ccc45)c3C[C@H]2CN1C(=O)c1ccccc1`, the composite z-score in [1] amounted to 0.313; in [6], 2.19; in test [7], 0.636; with Torsin-1A (Homo sapiens) [8], 0.188; in the test with Torsin-1A (Homo sapiens) [9], 1.25; in test [10], 0.133. Also, the z-score is -1.26 (inactive) in [2], -0.0146 (inactive) in [3], 0.773 (inactive) in [4] and 0.199 (inactive) in test [5].
